Results from PubChem BioAssay (Tox21).
Inconclusive results are not listed. Calls of active or inactive are those of the source. Unless noted, calls follow the shape of the dose curve; as a rule, active = well fitted curve in the direction sought with a large enough effect in the repeat runs; inconclusive = weak or mixed curves; inactive = no such curve, though single readings can be large; an effect the other way counts as inactive or inconclusive.

What was measured:
[1] = A CellTox Green Cytotoxicity Assay to monitor cytotoxicity in HepG2 cells - 16 hour (AID 1224876); also: nearly all actives have a fitted effect of over 45% in size
Method in brief: (§1)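 First, HepG2 cells (600/well) mixed with reagent were plated; second, after 5 h at 37 C they received compounds via pintool; third, fluorescence was measured at 0 h through 40 h at 8 h intervals.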

[2] = qHTS RealTime-Glo MT Cell Viability Assay in HepG2 cells - 32 hour (AID 1224877); also: nearly all actives have a fitted effect of over 55% in size
Method in brief: (§2)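 Cell number in HepG2 cultures estimated from NanoLuc luminescence generated by metabolic reduction of a prosubstrate by living cells. The homogeneous, nonlytic format allowed repeated reads at 0, 8, 16, 24, 32 and 40 h of compound exposure.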

[3] = A CellTox Green Cytotoxicity Assay to monitor cytotoxicity in HepG2 cells - 24 hour (AID 1224878); also: nearly all actives have a fitted effect of over 45% in size
Method in brief: as §1

[4] = A CellTox Green Cytotoxicity Assay to monitor cytotoxicity in HepG2 cells - 40 hour (AID 1224879); also: nearly all actives have a fitted effect of over 40% in size
Method in brief: as §1

[5] = qHTS RealTime-Glo MT Cell Viability Assay in HEK293 cells - 0 hour (AID 1224880); also: top concentration of the series differs between compounds; nearly all actives have a fitted effect of over 45% in size
Method in brief: (§3)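 600 HEK293 cells per well, dispensed already mixed with RealTime-Glo MT reagents. Compound dosing came 5 h later. The same wells were read for luminescence at 0, 8, 16, 24, 32 and 40 h of exposure at 37 C.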

[6] = A CellTox Green Cytotoxicity Assay to monitor cytotoxicity in HEK293 cells - 32 hour (AID 1224881); also: nearly all actives have a fitted effect of over 40% in size
Method in brief: (§4)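 Dead-cell fluorescence measured kinetically: asymmetric cyanine dye, HEK293, 600 cells/well, 5 h settle, 23 nL cpd/DMSO, 37 C, reads 0–40 h every 8 h.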

[7] = A CellTox Green Cytotoxicity Assay to monitor cytotoxicity in HepG2 cells - 0 hour (AID 1224882); also: nearly all actives have a fitted effect of over 35% in size
Method in brief: as §1

[8] = A CellTox Green Cytotoxicity Assay to monitor cytotoxicity in HepG2 cells - 32 hour (AID 1224883); also: nearly all actives have a fitted effect of over 50% in size
Method in brief: as §1

[9] = A CellTox Green Cytotoxicity Assay to monitor cytotoxicity in HEK293 cells - 8 hour (AID 1224884); also: nearly all actives have a fitted effect of over 35% in size
Method in brief: as §4

[10] = qHTS RealTime-Glo MT Cell Viability Assay in HepG2 cells - 16 hour (AID 1224885); also: nearly all actives have a fitted effect of over 50% in size
Method in brief: as §2

[11] = qHTS RealTime-Glo MT Cell Viability Assay in HEK293 cells - 24 hour (AID 1224886); also: top concentration of the series differs between compounds; nearly all actives have a fitted effect of over 50% in size
Method in brief: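 Homogeneous bioluminescent viability format in HEK293 cells (600 cells/well). Following 5 h at 37 C/5% CO2, 23 nL compound was pintooled; the signal was measured repeatedly during 40 h incubation.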

[12] = qHTS RealTime-Glo MT Cell Viability Assay in HEK293 cells - 8 hour (AID 1224887); also: top concentration of the series differs between compounds; nearly all actives have a fitted effect of over 50% in size
Method in brief: as §3

[13] = A CellTox Green Cytotoxicity Assay to monitor cytotoxicity in HEK293 cells - 16 hour (AID 1224888); also: nearly all actives have a fitted effect of over 35% in size
Method in brief: as §4

[14] = qHTS RealTime-Glo MT Cell Viability Assay in HepG2 cells - 0 hour (AID 1224889); also: nearly all actives have a fitted effect of over 50% in size
Method in brief: as §2

[15] = A CellTox Green Cytotoxicity Assay to monitor cytotoxicity in HepG2 cells - 8 hour (AID 1224890); also: nearly all actives have a fitted effect of over 45% in size
Method in brief: as §1

[16] = qHTS assay to identify small molecule antagonists of the estrogen receptor alpha (ER-alpha) signaling pathway using the BG1 cell line in the presence of 0.1 nM 17-beta-estradiol - cell viability counter screen (AID 1259241); also: nearly all actives have a fitted effect of over 40% in size
Method in brief: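 VM7Luc4E2 cells (endogenous full-length ER-alpha, 4xERE-luciferase), cultured 5 days in charcoal-stripped serum, exposed to compounds with 0.1 nM 17beta-estradiol (final) for 22 hr at 37C. Viability read in same wells as live-cell protease fluorescence after 30 min.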

[17] = qHTS assay to identify small molecule antagonists of the androgen receptor (AR) signaling pathway using the MDA cell line in the presence of 0.5 nM R1881 - cell viability counter screen (AID 1259242); also: nearly all actives have a fitted effect of over 45% in size
Method in brief: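 qHTS format. MDA-kb2 (MMTV-luc, AR/GR responsive) + cpd + 0.5 nM R1881 final, 16 hr 37C/0% CO2 → CellTiter-Fluor 30 min → fluorescence intensity.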

[18] = biological target: Estrogen receptor (Homo sapiens) (UniProt P03372); experiment: qHTS assay to identify small molecule antagonists of the estrogen receptor alpha (ER-alpha) signaling pathway using the BG1 cell line in the presence of 0.1 nM 17-beta-estradiol (AID 1259244); also: nearly all actives have a fitted effect of over 50% in size
Method in brief: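 Reporter is a stably transfected luciferase under four estrogen responsive elements in VM7Luc4E2 cells expressing native full-length ER-alpha; inhibition of 0.1 nM (final) 17beta-estradiol-driven signal over 22 h is read by luminescence.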

[19] = qHTS assay to identify small molecule phospholipidosis (PLD) inducers (AID 1259344; active = well fitted curve in the direction sought with a large enough effect; an effect the other way counts as inactive or inconclusive)
Method in brief: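 Accumulated phospholipid, stained red by LipidTOX during 24 h compound treatment of HepG2 cells at 37 C, is quantified from images as pit number and intensity, normalised per cell using Hoechst-stained nuclei.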

Measured: Potency

Chain of Estrogen receptor (Homo sapiens) (P03372 whole entry, looked up): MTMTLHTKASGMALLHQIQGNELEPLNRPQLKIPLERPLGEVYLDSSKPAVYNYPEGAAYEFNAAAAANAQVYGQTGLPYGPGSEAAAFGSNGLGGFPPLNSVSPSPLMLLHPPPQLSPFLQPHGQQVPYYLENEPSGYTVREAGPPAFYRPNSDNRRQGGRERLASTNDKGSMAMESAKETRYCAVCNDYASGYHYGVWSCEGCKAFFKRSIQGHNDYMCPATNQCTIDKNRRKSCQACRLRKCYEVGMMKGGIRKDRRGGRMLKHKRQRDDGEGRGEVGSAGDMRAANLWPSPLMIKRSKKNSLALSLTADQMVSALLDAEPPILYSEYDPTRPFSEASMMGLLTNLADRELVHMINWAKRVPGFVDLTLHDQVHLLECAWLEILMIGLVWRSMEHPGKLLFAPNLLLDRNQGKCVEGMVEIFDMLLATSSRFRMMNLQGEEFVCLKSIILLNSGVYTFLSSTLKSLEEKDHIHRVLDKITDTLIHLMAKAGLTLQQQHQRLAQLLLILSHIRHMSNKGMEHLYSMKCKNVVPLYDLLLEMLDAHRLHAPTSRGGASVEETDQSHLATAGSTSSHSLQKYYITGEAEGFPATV

CN(C)CCOCCN(C)CCO
not listed: [19]
inactive: all other assays above

CCS(=O)(=O)CCn1c([N+](=O)[O-])cnc1C
inactive: all assays above

CC(C)CCCCCCOC(=O)C1CCCCC1C(=O)OCCCCCCC(C)C (stereo not drawn)
not listed: [19]
inactive: all other assays above

C[N+](C)(C)CC(O)CCl (stereo not drawn)
not listed: [19]
inactive: all other assays above

CCCCCC1Nc2cc(C(F)(F)F)c(S(N)(=O)=O)cc2S(=O)(=O)N1 (stereo not drawn)
inactive: all assays above

NS(=O)(=O)c1ccc(Cl)c(S(N)(=O)=O)c1
not listed: [18]
inactive: all other assays above

C=CCOc1c(Br)cc(C(C)(C)c2cc(Br)c(OCC=C)c(Br)c2)cc1Br
not listed: [19]
inactive: all other assays above

CCCCCCCCCCCCOC(C)=O
not listed: [19]
inactive: all other assays above

CCOC(=O)C(=O)c1csc(NC=O)n1
not listed: [19]
inactive: all other assays above

CC(=O)c1ccc2c(c1)CCCC2
not listed: [19]
inactive: all other assays above

Cc1cc(O)c2c(c1)C(=O)c1cccc(O)c1C2=O
not listed: [19]
inactive: all other assays above

CCOC(=O)C(C)(C)C
not listed: [19]
inactive: all other assays above

CC(=O)c1ccc(OCC(=O)N2CCCCC2)cc1
inactive: all assays above

CC(CC(=O)O)CC(C)(C)C (stereo not drawn)
not listed: [19]
inactive: all other assays above

O=C(O)C(=O)Nc1cccc(-c2nn[nH]n2)c1
not listed: [18]
inactive: all other assays above
